Measured values: PubChem BioAssay AID602410 (Johns Hopkins Ion Channel Center, 2012)
The campaign covered roughly 340,000 compounds. About 2,800 (0.82%) were called active.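 How the source made its calls: active means B-score under library mean minus 4 SD, starting fluorescence ratio at most library mean plus 5 SD; inactive means the rest.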 This excerpt belongs to a sample that is enriched for actives.

molecular target: Potassium channel subfamily K member 3 (Homo sapiens) (UniProt O14649); assay: human KCNK3 channel inhibitors, primary screen, CHO cells, FluxOR thallium flux, B-score (AID 602410); conditions: FluxOR fluorescence, at 10 µM; hits give low values;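 on B-score: more negative B-score means stronger inhibition of thallium flux through KCNK3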
Sequence (O14649 whole entry, looked up): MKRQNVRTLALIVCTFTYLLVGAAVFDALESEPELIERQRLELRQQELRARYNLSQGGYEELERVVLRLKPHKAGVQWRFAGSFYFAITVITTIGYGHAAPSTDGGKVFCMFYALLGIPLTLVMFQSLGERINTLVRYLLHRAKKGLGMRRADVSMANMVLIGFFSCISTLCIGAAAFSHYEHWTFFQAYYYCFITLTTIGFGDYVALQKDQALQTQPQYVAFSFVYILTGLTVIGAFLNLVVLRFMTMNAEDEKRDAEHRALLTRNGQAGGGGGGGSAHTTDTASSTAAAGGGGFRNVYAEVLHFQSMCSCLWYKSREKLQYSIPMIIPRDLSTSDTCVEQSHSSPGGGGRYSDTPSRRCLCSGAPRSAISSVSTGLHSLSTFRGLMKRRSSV

B-score, active:
COc1ccc([N+](=O)[O-])cc1-c1nc2ccccc2nc1-c1ccccc1 -12, O=C1OC(Oc2ccc(Br)cc2)(c2ccccc2)c2ccccc21 (configuration not stated) -10.1, CN1CCc2ccccc2C1Cc1ccccc1NC(=O)c1sc2ccccc2c1Cl (configuration not stated) -9.31, CC(=O)N(C1=C(Cl)C(=O)c2ccccc2C1=O)c1ccc(C(=O)O)cc1 -11, CCC(C)(C)n1nnnc1C(c1cccs1)N1CCN(c2nc3ccccc3s2)CC1 (configuration not stated) -9.57, COc1ccc(CC(=O)Nc2nc(-c3ccc(F)c(F)c3)cs2)cc1OC -12.4, CSc1cccc(NC(=S)N(C(C)C)C(C)c2ccccn2)c1 (configuration not stated) -10.1, CCCCCC(O)c1cccc(OCc2ccc3ccccc3n2)c1 (configuration not stated) -9.81, CSCc1cc(N(C)C)nc(SCc2ccc(Cl)cc2Cl)n1 -9.62, Cc1ccc(S(=O)(=O)NCc2cn3ccsc3n2)c(C)c1 -20.8, COc1cccc(COc2ccc(N(C)S(=O)(=O)c3ccccc3)cc2)c1 -13.2, CCN(CC(=O)Nc1ccc2c(c1)OCCO2)Cc1cc(=O)oc2cc(C)c(C)cc12 -8.72, O=C(CC1NCCc2ccccc21)Nc1cccc(Cl)c1 (configuration not stated) -8.87, Cc1ccc(NC(=O)COC(=O)CNC(=O)c2ccc(Cl)cc2Cl)cc1S(=O)(=O)N1CCOCC1 -10.7, CC(C(=O)NCC1CCCCC1)N(C)Cc1cccc(Cl)c1 (configuration not stated) -8.9, Cc1cccc(C)c1N1CCN(S(=O)(=O)N2CCCCC2)CC1 -11.9, CC(C)c1cc(C(=O)N/N=C/c2ccoc2)c(O)c(C(C)C)c1 -10.5, CC(Oc1cccc(NC(=O)c2cccs2)c1)C(=O)c1ccccc1 (configuration not stated) -11.3, Cc1nc(N2CCN(c3ccccn3)CC2)c2c(C)c(C(=O)Nc3ccc(F)c(Cl)c3)sc2n1 -12, OC(CN=c1sc2ccccc2n1CC(O)COc1ccccc1)COc1ccccc1 (configuration not stated) -12.6

B-score, inactive:
COc1cc(C(=O)NCC(=O)N2CC=C(c3ccccc3)CC2)cc(OC)c1OC, CCCNC(=O)c1ccc(N2CCC3(CC2)CC(c2cccc(Br)c2)=NO3)c(NC(=O)c2ccco2)c1, CC(=O)Nc1ccc(S(=O)(=O)NCCC(=O)N2CCN(c3ccccc3Cl)CC2)cc1, COc1ccc(-c2cc(C(=O)N3CCN(Cc4ccc5c(c4)OCO5)CC3)on2)cc1OC, CC(C)OCC(O)CN1CCN(C(c2ccccc2)c2ccccc2)CC1 (configuration not stated), CC(=O)Nc1ccccc1OC(C)C(=O)N1CCC(C)CC1 (configuration not stated), Cc1ccc(F)c(NC(=O)CCOc2ccccc2C)c1, O=C(Nc1ccncc1)Nc1ccc(F)cc1, Cc1ccnc(N2C(=O)c3ccccc3C2Nc2ccc3c(c2)OCCO3)c1 (configuration not stated), CN(C(=O)CSc1nnc(-c2ccc(C(C)(C)C)cc2)n1C)C1CCS(=O)(=O)C1 (configuration not stated), O=C(NC(=S)Nc1ccccc1N1CCCCC1)c1ccc(F)cc1, COc1cc(C)c(Cl)cc1S(=O)(=O)n1ccnc1, CC[C@]1(C(=O)OC)[C@H]2C(=O)N(Cc3ccccc3)C(=O)[C@H]2[C@H]2CN=C(SCc3ccc(C#N)cc3)N21, Cc1cccc(N(C(=O)Cn2nnc(-c3ccc(C)o3)n2)C(C(=O)NC2CCCC2)c2ccncc2)c1 (configuration not stated), Cc1cccc(C(=O)OC(C)CN2CCN(C)CC2)c1 (configuration not stated), Cc1ccc(NC(=O)COc2ccc(/C=N\NC(=O)c3cccnc3)cc2)cc1C, C[n+]1ccccc1C1CCCC/C1=N\Nc1ccc([N+](=O)[O-])cc1[N+](=O)[O-] (configuration not stated), Cc1ccc2nc(COc3ccc(N(C)S(=O)(=O)c4ccccc4)cc3)cc(=O)n2c1, Cn1c(=O)c2sccc2n(Cc2ccc(Br)cc2)c1=O, C=CCOc1cccc(C2C(C(=O)c3ccc(C)o3)=C(O)C(=O)N2c2nnc(C)s2)c1 (configuration not stated), COc1ccc(N2CCN(CCNC(=O)Nc3cc(Cl)ccc3Cl)CC2)cc1, Cc1cc2c(=O)n(CC(=O)NCC(=O)Nc3ccc(C(C)C)cc3)cnc2s1, COc1ccccc1NC(=O)CN(c1ccccc1OC)S(=O)(=O)c1ccccc1, O=C(Nc1ccc(Cl)cn1)c1ccc2c(c1)OCCO2, Cc1ccc(NC(=O)COc2ccc(-n3ccnc3)cc2)cc1Cl, Cc1ccc(CN(CC(=O)NCC2CCCO2)S(=O)(=O)c2ccc(C)cc2)cc1 (configuration not stated), O=C(NC1CCC(O)CC1)c1ccccc1OCc1ccc(F)cc1 (configuration not stated), CC1CCN(C(=O)/C(=C\c2ccccc2F)NC(=O)c2ccccc2)CC1, Cc1cc(C)cc(NC(=O)C2CCCN(S(=O)(=O)c3ccc4[nH]c(=O)ccc4c3)C2)c1 (configuration not stated), COc1ccc(S(=O)(=O)c2c[nH]c(=S)[nH]c2=O)cc1Cl, Cc1cccc(NC(=O)c2ccc(S(=O)(=O)N(C)c3ccccc3)cc2)n1, COC(=O)CN1C(=O)[C@H]2[C@@H](/C=C/c3ccccc3)N3C(=O)CN(CC4CC4)C(=O)[C@@]3(Cc3ccccc3)[C@H]2C1=O, O=C(Cn1nc(CNc2ccc(Cl)cc2)[n+]2c1CCCCC2)c1ccc(Cl)cc1, COc1ccc(CCNC(=O)c2ccccc2OCc2ccccc2)cc1, Cc1csc2nc(O)c(C(=O)NCCN3CCOCC3)c(=O)n12, CCCCCc1nnc(NC(=O)c2ccc(=O)n(C)n2)s1, CC(=O)N1c2ccc(S(=O)(=O)N3CCC(C(=O)N4CCN(c5ccccc5)CC4)CC3)cc2CC1C (configuration not stated), COC(c1ccccc1)c1nnc(CCC(=O)N2CCN(CCOc3ccccc3)CC2)o1 (configuration not stated), Cc1cc(C(=O)NCCc2ccc(Cl)cc2)n(-c2ccccc2)n1, CC(C)(C)c1nnc(N/N=C/c2ccc(O)cc2)n(N)c1=O, Clc1ccc(-c2cc(C3CCNCC3)[nH]n2)c(Cl)c1, O=C(CSc1nc2ccccc2c(=O)n1Cc1ccc(F)cc1)NCC1CCCO1 (configuration not stated), O=C(CSc1nnc(-c2ccncc2)n1-c1ccc(Cl)cc1)Nc1ccc(C(=O)O)cc1, CCC(C)(C)n1nnnc1C(c1ccc(OC)c(OC)c1)N1CCN(C(=O)c2ccco2)CC1 (configuration not stated), Cc1cccc(C2c3c(n(C)c(=O)n(C)c3=O)N=C3c4ccccc4C(=O)C32)c1 (configuration not stated), Cc1nc(=O)c(-c2ccccc2)c(C)n1-c1ccc(Br)cc1, CCN(c1ccccc1)S(=O)(=O)c1ccc(OCC(=O)N2CCCC2)cc1, Cc1cc(OCCCN2CCN(Cc3ccccc3)CC2)ccc1[N+](=O)[O-], O=C(CC1NCCNC1=O)Nc1ccc(Oc2ccccc2)cc1 (configuration not stated), CCCCC(NC(=O)c1cccc(Br)c1)C(=O)O (configuration not stated), CCCCn1c(N)c(N(CCOC)C(=O)c2cccc(S(=O)(=O)N3CCCCC3)c2)c(=O)[nH]c1=O, CCN(CC(=O)NCc1ccc(Cl)cc1)C(=O)CSc1ccccc1, COc1ccc(-c2nn(C)c(=O)c3ccccc23)cc1CNC(=O)C1CCCCC1, CCOC(=O)C1CCN(C(=O)C2CCN(S(=O)(=O)CC)CC2)CC1, Cc1ccccc1CC1(CO)CCCN(C(=O)c2cc(-c3ccccc3)no2)C1 (configuration not stated), Cc1cc(F)ccc1S(=O)(=O)Nc1ccc(C(=O)N(C)Cc2ccco2)cc1, CC(=O)Nc1ccc(NC(=O)C(C)OC(=O)c2ccccc2C(=O)c2ccc(Cl)c([N+](=O)[O-])c2)cc1 (configuration not stated), Cc1c(NS(=O)(=O)c2ccc(NC3CCCC3)c([N+](=O)[O-])c2)c(=O)n(-c2ccccc2)n1C, CC(C)Nc1nnc(SCC(=O)/C=C2\N(C)c3ccccc3C2(C)C)s1, CC(NC(=O)Cn1cc(C(F)(F)F)cc(Cl)c1=O)c1ccccc1 (configuration not stated), COc1ccc(CN(C)C(C)C(=O)NC2CCCc3ccccc32)cc1 (configuration not stated), C=CCNC(=O)C1CC2c3ccccc3C1c1ccccc12 (configuration not stated), COC(=O)c1ccc(C)c(NC(=O)C2CC(=O)N(C3CCCC(C)C3C)C2)c1 (configuration not stated), COc1ccccc1N1CCN(C(=O)c2cn(-c3ccccc3)nc2-c2cccnc2)CC1, O=C(Nc1cc(=O)[nH]c2ncnn12)c1ccccc1Cl, O=[N+]([O-])c1ccc2c(c1)Nc1nc3ccccc3nc1N2, Cc1nc2ccccc2c(=O)n1NC(=O)c1ccc(Cl)c([N+](=O)[O-])c1, CSCc1cc(N2CCOCC2)nc(SCc2ccc(Cl)cc2Cl)n1, COc1cc(C(=O)NCC(=O)NCCSc2ccc(Br)cc2)cc(OC)c1OC, COc1ccc(Cl)cc1NC(=O)NCC1CCN(Cc2ccccc2F)CC1, CC(=O)N1CC[n+]2c(-c3ccc([N+](=O)[O-])cc3)csc21, CC(c1ccccn1)N(CCN(C)C)C(=S)Nc1ccccc1F (configuration not stated), COc1cc(/C=N/N2CCN(c3ccccc3)CC2)ccc1OC(C)=O, COc1ccccc1-c1c(C#N)c(N)nc2c1CCC2, CCC1CCCCN1C(=S)NC(=O)c1ccco1 (configuration not stated), CC(=O)C1=C(C)NC(C)=C(C(C)=O)C1c1cn(-c2ccccc2)nc1-c1cccs1, Cc1ccc(C(=O)N/C(=C\c2cn(S(=O)(=O)N(C)C)c3ccccc23)C(=O)N2CCCC2)cc1, C=CCn1c(SCc2ccc(C(=O)NCCO)cc2)nc2ccccc2c1=O, CCOC(=O)Cc1csc(NC(=O)CSc2nnc(-c3cccnc3)n2Cc2ccco2)n1, Cc1ccc(NC(=O)COC(=O)C2CC2)cc1S(=O)(=O)N1CCOCC1, COc1ccc(OC)c(NC(=O)c2sc3nc(C)cc(C)c3c2N)c1, CCOc1ccc(NS(=O)(=O)c2cc(C)c(C)cc2C)cc1
